# Experimental data taken from PubChem BioAssay (NCATS).
# Inconclusive results are not listed. Where a call stands in place of a potency, no number is given. Activity calls are given as the source filed them. Calls come from the whole dose curve; as a rule, active = well fitted curve in the direction sought with a large enough effect; inconclusive = small, poorly fitted or top-dose-only effect, or another doubt; inactive = no such curve, though single readings can be large; an effect the other way counts as inactive or inconclusive.
# Tests used:
# [1] = P-glycoprotein substrates identified in KB-3-1 adenocarcinoma cell line, qHTS therapeutic library screen (AID 1346986); conditions: KB-3-1 parental cells viability, CellTiter-Glo, 72 h; series mostly up to 44.5 µM; note: nearly all actives have a fitted effect of over 60% in size
# In short: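 Dose-response cytotoxicity, KB-3-1 vs P-gp-high KB-8-5-11, no colchicine in assay medium. Read: CellTiter-Glo at 72 h.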
# [2] = P-glycoprotein substrates identified in KB-8-5-11 adenocarcinoma cell line, qHTS therapeutic library screen (AID 1346987); conditions: KB-8-5-11 (P-gp overexpressing) viability, CellTiter-Glo, 72 h; series mostly up to 44.5 µM; note: nearly all actives have a fitted effect of over 65% in size
# In short: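 Human cervical adenocarcinoma KB-8-5-11 cells, selected in colchicine to over-express P-gp and assayed without it, were exposed for 72 h to titrated compounds. An ATP-based luminescent viability signal gave AC50.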
SMILES,Potency [1],Potency [2],outcome [1],outcome [2]
CCC(C)/C=C(C)/C=C/C1=CC2=C(Cl)C(=O)C(C)(OC(C)=O)C(=O)C2=CN1C(CCC(=O)O)C(=O)O (stereo not drawn),inactive,inactive,,
CC1CCCCCCCc2cc(O)cc(O)c2C(=O)O1 (stereo not drawn),inactive,inactive,,
C[C@@H]1O[C@@H](O[C@H]2[C@H](Oc3cc(O)c(C(=O)CCc4ccc(O)cc4)c(O)c3)O[C@H](CO)[C@@H](O)[C@@H]2O)[C@H](O)[C@H](O)[C@H]1O,inactive,inactive,,
O=C(O)CCc1c(C(=O)O)[nH]c2cc(Cl)cc(Cl)c12,inactive,inactive,,
CC(O)C1NC(=O)C2CCCN2C1=O (stereo not drawn),inactive,inactive,,
Cc1c(O)cc2c(c1O)COC1(O)CCCOC21 (stereo not drawn),inactive,inactive,,
C=CCc1ccc(O[C@@H]2O[C@H](CO)[C@@H](O)[C@H](O)[C@H]2O)c(O[C@@H]2O[C@H](CO)[C@@H](O)[C@H](O)[C@H]2O)c1,inactive,inactive,,
COc1cc(O)cc(O[C@@H]2O[C@H](CO)[C@@H](O[C@@H]3OC[C@](O)(CO)[C@H]3O)[C@H](O)[C@H]2O)c1OC,inactive,inactive,,
COC(=O)C1=CO[C@@H](O[C@@H]2O[C@H](CO)[C@@H](O)[C@H](O)[C@H]2O)[C@@H]2[C@@H](CO)[C@@H](O)C(O)[C@H]12 (stereo partly drawn),inactive,inactive,,
COC(=O)C1=COC(OC2OC(CO)C(O)C(O)C2O)C2C(COC(=O)/C=C/c3ccc(O)c(O)c3)C(O)C(O)C12 (stereo not drawn),inactive,inactive,,
C=C1CC[C@H]2[C@@](C)(CCC(O)[C@@]2(C)CO)[C@@H]1/C=C/C(=C\C(=O)O)C(=O)O (stereo partly drawn),inactive,inactive,,
CC1(C)Oc2ncnc(N)c2N=C1c1ccc(C2CCC(CC(=O)O)CC2)cc1 (stereo not drawn),inactive,inactive,,
O=C(/C=C/c1ccc(O)cc1)OC[C@H]1O[C@@H](O/C(=C\c2ccccc2)C(=O)O)[C@H](O)[C@@H](O)[C@@H]1O,inactive,inactive,,
O=C(O)/C=C/c1ccc(O[C@@H]2O[C@H](CO)[C@@H](O)[C@H](O)[C@H]2O)cc1,inactive,inactive,,
C/C=C(\C)C(=O)OC[C@H]1O[C@H](O[C@H]2O[C@H](CO)[C@@H](O)[C@H](O)[C@H]2O[C@@H]2O[C@H](CO)[C@@H](O)[C@H](O)[C@H]2O)[C@H](O[C@@H]2O[C@H](CO)[C@@H](O)[C@H](O)[C@H]2O)[C@@H](O)[C@@H]1O,inactive,inactive,,
CCC(C)C(=O)O[C@H]1C[C@](C)(O)[C@]23OC(C)(C)[C@H](C[C@H](OC(=O)c4ccccc4)[C@]2(COC(C)=O)[C@H]1OC(=O)C(C)CC)[C@H]3OC(C)=O (stereo partly drawn),inactive,inactive,,
OCC(O)C(c1c[nH]c2ccccc12)c1c[nH]c2ccccc12 (stereo not drawn),inactive,inactive,,
Cc1cn(-c2cc(NC(=O)c3ccc(C)c(Nc4nccc(-c5cnccn5)n4)c3)cc(C(F)(F)F)c2)cn1,inactive,inactive,,
O=C(/C=C/c1ccc(O)cc1)OC[C@@]1(O)C=C[C@@H]2C(C(=O)O)=CO[C@@H](O[C@@H]3O[C@H](CO)[C@@H](O)[C@H](O)[C@H]3O)[C@@H]21,inactive,inactive,,
CC1(C)CC[C@]2(C(=O)O[C@@H]3O[C@H](CO[C@@H]4O[C@H](CO[C@@H]5O[C@H](CO)[C@H](O)[C@H](O)[C@H]5O)[C@@H](O)[C@H](O)[C@H]4O)[C@@H](O)[C@H](O[C@@H]4O[C@H](CO)[C@@H](O)[C@H](O)[C@H]4O)[C@H]3O)[C@H](O)C[C@]3(C)C(=CCC4[C@@]5(C)CC[C@H](O[C@@H]6OC[C@@H](O)[C@H](O)[C@H]6O)[C@@](C)(C(=O)O)C5CC[C@]43C)[C@@H]2C1 (stereo partly drawn),,,inactive [at 9.29 µM],inactive [at 9.29 µM]
C/C(=C\CCC1(C)C2CC3C(C2)C31C)C(=O)O (stereo not drawn),inactive,inactive,,
COC(=O)c1[nH]c(=O)c2ccccc2c1-c1ccc[nH]1,inactive,inactive,,
Cn1cc(CCn2cnc(-c3cnn(C)c3)c2-c2ccc(C#N)cc2)cn1,inactive,inactive,,
CC1OC(O[C@@H]2[C@H](O)[C@@H](OC3OC(CO)C(O)C(O)C3O)[C@H](OC(=O)[C@]34CCC(C)(C)C[C@H]3C3=CCC5[C@@]6(C)CC[C@H](O[C@@H]7O[C@H](C(=O)O)[C@@H](O)[C@H](O[C@@H]8OC[C@@H](O)[C@H](O)[C@H]8O)[C@H]7O[C@@H]7O[C@H](CO)[C@H](O)[C@H](O)[C@H]7O)[C@@](C)(C=O)C6CC[C@@]5(C)[C@]3(C)C[C@H]4O)O[C@@H]2C)C(O)C(O)C1OC1OCC(O)C(O)C1O (stereo partly drawn),,,inactive [at 5.11 µM],inactive [at 5.11 µM]
